Results: PMC7862700, “An all-to-all approach to the identification of sequence-specific readers for epigenetic DNA modifications on cytosine”

Columns and labels:
Test in all cases: DAPPL (digital affinity profiling via proximity ligation, sequencing); 10 mM Tris-HCl pH 7.5, 50 mM NaCl, 1 mM DTT, 4% glycerol, room temperature, 30 min; GST-TFs on glutathione beads, 16-mer random dsDNA library, 0.1% formaldehyde crosslink after washing; high values mean tight binding
FLI1 = target: T1, FLI1 (Homo sapiens, UniProt Q01543 1-452); conditions: protein: recombinant; tags: N-terminal GST; dsDNA, one strand shown
T1 sequence: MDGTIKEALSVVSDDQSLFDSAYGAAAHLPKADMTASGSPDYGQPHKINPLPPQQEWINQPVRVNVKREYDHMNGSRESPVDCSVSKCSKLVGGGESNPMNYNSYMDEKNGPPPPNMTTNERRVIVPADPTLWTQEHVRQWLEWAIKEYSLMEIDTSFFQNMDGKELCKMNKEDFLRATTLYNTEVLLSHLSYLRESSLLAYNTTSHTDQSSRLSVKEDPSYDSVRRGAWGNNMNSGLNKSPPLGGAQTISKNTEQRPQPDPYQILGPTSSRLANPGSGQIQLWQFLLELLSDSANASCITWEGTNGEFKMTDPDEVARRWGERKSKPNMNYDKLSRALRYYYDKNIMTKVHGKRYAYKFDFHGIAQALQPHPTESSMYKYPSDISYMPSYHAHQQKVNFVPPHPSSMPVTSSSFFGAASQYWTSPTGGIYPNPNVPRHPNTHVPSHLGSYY
Procedure, shortened: (§1)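 Human transcription factors were made in yeast as GST fusions, captured on glutathione beads and barcoded with DNA. With a tag-only sample included, the pool was incubated with 200 nmole of a random double-stranded 16-mer DNA library in Tris/NaCl/DTT/glycerol buffer at room temperature for 30 min, then crosslinked with 0.1% formaldehyde after washing, ligated by proximity, amplified and sequenced. For binding signal, each hexamer's read frequency for a factor is divided by its frequency for the tag-only sample.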

ELK1 = target: T2, ELK1 (Homo sapiens, UniProt P19419 1-428); conditions: protein: recombinant; tags: N-terminal GST; dsDNA, one strand shown
T2 sequence: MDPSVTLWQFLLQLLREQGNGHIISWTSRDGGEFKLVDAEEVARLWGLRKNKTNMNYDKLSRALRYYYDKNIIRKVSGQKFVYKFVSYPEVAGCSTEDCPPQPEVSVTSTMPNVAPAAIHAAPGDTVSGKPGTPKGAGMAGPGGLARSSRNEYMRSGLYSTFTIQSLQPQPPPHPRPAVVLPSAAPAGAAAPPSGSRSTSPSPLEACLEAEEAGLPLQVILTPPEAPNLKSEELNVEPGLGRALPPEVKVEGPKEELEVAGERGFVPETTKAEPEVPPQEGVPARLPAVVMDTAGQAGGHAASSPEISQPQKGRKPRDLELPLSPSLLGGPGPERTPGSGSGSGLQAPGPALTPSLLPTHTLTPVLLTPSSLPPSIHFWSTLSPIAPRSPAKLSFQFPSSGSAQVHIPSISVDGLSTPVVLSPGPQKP
Procedure, shortened: as §1

GABPA = target: T3, GABPA (Homo sapiens, UniProt Q06546 1-454); conditions: protein: recombinant; tags: N-terminal GST; dsDNA, one strand shown
T3 sequence: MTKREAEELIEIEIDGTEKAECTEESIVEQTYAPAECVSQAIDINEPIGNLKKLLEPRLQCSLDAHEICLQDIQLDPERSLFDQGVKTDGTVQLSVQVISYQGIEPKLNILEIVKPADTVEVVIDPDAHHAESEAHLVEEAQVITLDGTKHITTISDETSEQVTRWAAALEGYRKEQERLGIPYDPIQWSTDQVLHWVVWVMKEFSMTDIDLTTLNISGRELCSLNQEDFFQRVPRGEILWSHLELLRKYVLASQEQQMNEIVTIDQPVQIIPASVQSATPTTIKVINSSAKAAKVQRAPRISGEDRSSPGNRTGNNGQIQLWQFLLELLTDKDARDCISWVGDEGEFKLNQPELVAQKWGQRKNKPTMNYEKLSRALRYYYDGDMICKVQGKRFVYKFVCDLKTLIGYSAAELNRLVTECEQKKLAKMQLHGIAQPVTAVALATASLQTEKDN
Procedure, shortened: as §1

ERG = target: T4, ERG (Homo sapiens, UniProt P11308 1-479); conditions: protein: recombinant; tags: N-terminal GST; dsDNA, one strand shown
T4 sequence: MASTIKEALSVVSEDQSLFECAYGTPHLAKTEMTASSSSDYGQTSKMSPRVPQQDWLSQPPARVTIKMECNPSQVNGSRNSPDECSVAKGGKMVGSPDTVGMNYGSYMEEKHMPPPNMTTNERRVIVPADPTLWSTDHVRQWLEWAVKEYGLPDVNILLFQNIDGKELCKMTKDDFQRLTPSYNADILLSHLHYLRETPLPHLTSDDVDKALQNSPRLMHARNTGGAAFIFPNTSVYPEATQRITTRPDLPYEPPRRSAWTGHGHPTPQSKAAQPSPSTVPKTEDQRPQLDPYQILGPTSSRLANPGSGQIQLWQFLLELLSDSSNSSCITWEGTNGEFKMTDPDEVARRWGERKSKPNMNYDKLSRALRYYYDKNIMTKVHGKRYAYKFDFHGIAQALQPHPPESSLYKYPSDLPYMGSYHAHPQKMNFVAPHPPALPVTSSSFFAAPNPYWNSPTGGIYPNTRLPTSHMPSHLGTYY
Procedure, shortened: as §1

ELF1 = ELF1 (Homo sapiens, UniProt P32519 1-619); conditions: protein: recombinant; tags: N-terminal GST; dsDNA, one strand shown
Procedure, shortened: as §1

EHF = target: T5, EHF (Homo sapiens, UniProt Q9NZC4 1-300); conditions: protein: recombinant; tags: N-terminal GST; dsDNA, one strand shown
T5 sequence: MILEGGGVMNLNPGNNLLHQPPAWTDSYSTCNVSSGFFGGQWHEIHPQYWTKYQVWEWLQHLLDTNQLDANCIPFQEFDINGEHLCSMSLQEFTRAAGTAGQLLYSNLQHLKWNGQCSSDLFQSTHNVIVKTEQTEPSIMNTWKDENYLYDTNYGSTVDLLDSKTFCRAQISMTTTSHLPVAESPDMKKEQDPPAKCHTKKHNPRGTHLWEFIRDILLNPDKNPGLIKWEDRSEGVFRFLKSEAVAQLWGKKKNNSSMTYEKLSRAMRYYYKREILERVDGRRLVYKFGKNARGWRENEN
Procedure, shortened: as §1

SPIB = SPIB (Homo sapiens, UniProt Q01892 1-262); conditions: protein: recombinant; tags: N-terminal GST; dsDNA, one strand shown
Procedure, shortened: as §1

ELK3 = target: T6, ELK3 (Homo sapiens, UniProt P41970 1-407); conditions: protein: recombinant; tags: N-terminal GST; dsDNA, one strand shown
T6 sequence: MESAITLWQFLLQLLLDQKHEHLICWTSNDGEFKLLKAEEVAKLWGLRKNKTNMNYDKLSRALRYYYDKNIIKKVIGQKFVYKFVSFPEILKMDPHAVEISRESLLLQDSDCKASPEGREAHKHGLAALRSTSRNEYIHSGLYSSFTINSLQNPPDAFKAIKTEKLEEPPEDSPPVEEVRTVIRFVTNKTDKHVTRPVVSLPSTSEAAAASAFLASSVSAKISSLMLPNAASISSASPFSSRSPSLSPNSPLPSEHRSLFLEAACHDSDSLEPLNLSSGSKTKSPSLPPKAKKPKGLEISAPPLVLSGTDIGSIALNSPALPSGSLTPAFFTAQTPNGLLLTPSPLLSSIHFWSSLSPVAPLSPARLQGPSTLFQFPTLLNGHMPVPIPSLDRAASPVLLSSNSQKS
Procedure, shortened: as §1

FEV = target: T7, FEV (Homo sapiens, UniProt Q99581 1-238); conditions: protein: recombinant; tags: N-terminal GST; dsDNA, one strand shown
T7 sequence: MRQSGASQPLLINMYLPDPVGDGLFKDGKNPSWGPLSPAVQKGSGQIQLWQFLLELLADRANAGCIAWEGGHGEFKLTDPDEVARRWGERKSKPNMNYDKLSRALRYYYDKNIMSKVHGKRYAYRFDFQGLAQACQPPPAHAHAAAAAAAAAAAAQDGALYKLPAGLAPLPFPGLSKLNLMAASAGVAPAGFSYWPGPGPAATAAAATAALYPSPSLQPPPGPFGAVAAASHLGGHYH
Procedure, shortened: as §1

ETV5 = ETV5 (Homo sapiens, UniProt P41161 1-510); conditions: protein: recombinant; tags: N-terminal GST; dsDNA, one strand shown
Procedure, shortened: as §1

HSF1 = HSF1 (Homo sapiens, UniProt Q00613 1-529); conditions: protein: recombinant; tags: N-terminal GST; chain copies: 3; dsDNA, one strand shown
Procedure, shortened: as §1

SPIC = target: T8, SPIC (Homo sapiens, UniProt Q8N5J4 1-248); conditions: protein: recombinant; tags: N-terminal GST; dsDNA, one strand shown
T8 sequence: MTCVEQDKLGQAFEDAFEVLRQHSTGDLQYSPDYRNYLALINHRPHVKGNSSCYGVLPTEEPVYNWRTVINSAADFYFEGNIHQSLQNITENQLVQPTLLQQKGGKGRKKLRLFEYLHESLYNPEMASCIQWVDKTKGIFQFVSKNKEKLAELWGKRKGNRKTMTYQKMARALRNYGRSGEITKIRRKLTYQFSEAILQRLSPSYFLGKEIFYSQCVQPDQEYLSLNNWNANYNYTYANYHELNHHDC
Procedure, shortened: as §1

ELF4 = ELF4 (Homo sapiens, UniProt Q99607 1-663); conditions: protein: recombinant; tags: N-terminal GST; dsDNA, one strand shown
Procedure, shortened: as §1

ELK4 = target: T9, ELK4 (Homo sapiens, UniProt P28324-2 1-405); conditions: protein: recombinant; tags: N-terminal GST; dsDNA, one strand shown
T9 sequence: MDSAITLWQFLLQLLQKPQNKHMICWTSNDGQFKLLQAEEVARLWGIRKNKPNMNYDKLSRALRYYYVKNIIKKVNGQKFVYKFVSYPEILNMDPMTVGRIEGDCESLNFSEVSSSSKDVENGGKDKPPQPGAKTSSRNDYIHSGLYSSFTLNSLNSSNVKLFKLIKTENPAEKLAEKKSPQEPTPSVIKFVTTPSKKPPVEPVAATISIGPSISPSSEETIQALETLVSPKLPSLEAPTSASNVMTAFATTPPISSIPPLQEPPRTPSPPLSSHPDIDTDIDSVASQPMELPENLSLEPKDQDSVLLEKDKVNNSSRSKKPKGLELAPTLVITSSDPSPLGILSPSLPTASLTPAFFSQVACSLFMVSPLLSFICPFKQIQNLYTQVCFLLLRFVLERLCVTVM
Procedure, shortened: as §1

ELF3 = target: T10, ELF3 (Homo sapiens, UniProt P78545 1-371); conditions: protein: recombinant; tags: N-terminal GST; dsDNA, one strand shown
T10 sequence: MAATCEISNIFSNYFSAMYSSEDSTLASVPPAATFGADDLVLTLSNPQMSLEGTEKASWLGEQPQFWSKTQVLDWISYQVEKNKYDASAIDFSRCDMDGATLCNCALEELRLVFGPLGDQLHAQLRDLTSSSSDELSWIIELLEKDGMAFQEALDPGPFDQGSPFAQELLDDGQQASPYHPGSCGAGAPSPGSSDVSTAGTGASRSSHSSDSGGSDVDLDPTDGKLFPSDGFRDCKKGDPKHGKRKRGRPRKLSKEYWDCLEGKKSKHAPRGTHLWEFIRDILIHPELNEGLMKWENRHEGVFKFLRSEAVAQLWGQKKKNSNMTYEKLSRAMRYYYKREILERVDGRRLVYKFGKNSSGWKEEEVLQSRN
Procedure, shortened: as §1

CRX = CRX (Homo sapiens, UniProt O43186 1-299); conditions: protein: recombinant; tags: N-terminal GST; dsDNA, one strand shown
Procedure, shortened: as §1

ETV1 = ETV1 (Homo sapiens, UniProt P50549 1-477); conditions: protein: recombinant; tags: N-terminal GST; dsDNA, one strand shown
Procedure, shortened: as §1

SPI1 = SPI1 (Homo sapiens, UniProt P17947 1-270); conditions: protein: recombinant; tags: N-terminal GST; dsDNA, one strand shown
Procedure, shortened: as §1

Chain of ETV5 (P41161 whole entry): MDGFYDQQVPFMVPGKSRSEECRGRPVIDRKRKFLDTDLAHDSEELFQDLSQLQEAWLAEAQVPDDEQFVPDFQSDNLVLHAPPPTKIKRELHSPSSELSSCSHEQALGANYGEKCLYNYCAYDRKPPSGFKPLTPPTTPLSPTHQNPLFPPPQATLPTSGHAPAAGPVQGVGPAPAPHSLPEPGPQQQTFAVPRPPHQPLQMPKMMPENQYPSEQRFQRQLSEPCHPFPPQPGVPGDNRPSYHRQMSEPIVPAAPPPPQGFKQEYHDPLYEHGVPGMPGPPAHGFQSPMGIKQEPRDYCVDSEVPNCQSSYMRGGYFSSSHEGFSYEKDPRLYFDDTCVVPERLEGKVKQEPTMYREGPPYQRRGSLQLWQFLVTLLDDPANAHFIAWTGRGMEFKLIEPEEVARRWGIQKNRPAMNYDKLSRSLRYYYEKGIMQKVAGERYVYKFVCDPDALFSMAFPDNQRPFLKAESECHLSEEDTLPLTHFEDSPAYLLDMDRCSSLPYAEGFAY
Chain of CRX (O43186 whole entry): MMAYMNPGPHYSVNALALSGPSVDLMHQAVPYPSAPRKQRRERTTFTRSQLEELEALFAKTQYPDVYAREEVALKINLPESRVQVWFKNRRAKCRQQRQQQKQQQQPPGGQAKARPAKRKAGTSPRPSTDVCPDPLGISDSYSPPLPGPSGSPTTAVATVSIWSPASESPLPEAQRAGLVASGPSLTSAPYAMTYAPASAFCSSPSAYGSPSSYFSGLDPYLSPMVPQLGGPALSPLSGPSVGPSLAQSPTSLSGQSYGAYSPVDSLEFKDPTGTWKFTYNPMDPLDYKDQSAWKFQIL
Chain of SPIB (Q01892 whole entry): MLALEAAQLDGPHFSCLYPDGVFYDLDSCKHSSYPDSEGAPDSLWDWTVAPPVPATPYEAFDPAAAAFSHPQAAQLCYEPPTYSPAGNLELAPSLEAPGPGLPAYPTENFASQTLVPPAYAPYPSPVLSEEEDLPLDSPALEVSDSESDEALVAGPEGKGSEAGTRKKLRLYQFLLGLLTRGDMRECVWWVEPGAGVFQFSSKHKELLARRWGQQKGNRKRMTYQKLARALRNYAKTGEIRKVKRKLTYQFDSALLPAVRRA
Chain of ELF1 (P32519 whole entry): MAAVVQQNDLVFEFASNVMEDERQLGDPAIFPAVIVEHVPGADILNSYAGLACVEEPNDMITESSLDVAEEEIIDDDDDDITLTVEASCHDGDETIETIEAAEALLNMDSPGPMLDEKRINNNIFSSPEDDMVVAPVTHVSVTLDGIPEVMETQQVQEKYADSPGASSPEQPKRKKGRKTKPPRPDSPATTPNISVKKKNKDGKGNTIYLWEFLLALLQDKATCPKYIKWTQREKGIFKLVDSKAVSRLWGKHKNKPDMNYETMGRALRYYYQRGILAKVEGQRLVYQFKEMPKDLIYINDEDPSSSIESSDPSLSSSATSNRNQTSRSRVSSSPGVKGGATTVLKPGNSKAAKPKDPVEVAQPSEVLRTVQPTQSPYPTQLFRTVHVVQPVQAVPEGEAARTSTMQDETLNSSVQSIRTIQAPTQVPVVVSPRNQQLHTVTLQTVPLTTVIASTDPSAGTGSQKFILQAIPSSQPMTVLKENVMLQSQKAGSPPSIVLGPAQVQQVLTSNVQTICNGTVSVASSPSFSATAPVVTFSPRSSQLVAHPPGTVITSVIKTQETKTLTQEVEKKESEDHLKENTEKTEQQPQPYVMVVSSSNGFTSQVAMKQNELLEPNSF
Chain of ELF4 (Q99607 whole entry): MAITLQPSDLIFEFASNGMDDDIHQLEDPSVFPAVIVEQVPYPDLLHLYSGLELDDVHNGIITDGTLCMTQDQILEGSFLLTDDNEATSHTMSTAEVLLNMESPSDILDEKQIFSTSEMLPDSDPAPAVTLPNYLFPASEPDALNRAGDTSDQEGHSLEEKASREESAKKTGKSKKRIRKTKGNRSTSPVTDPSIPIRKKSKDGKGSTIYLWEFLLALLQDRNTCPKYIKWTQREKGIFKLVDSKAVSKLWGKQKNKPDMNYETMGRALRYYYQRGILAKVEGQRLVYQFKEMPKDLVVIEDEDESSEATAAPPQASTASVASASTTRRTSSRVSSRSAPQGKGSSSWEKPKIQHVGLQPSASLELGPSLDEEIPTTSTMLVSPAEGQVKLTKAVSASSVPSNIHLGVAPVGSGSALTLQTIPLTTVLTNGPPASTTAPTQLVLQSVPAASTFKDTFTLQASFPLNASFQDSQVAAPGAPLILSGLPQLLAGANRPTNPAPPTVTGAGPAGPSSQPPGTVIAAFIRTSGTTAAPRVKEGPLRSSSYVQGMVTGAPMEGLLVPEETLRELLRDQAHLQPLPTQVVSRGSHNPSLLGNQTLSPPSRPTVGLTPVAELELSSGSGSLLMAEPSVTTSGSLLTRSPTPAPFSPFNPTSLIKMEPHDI
Chain of HSF1 (Q00613 whole entry): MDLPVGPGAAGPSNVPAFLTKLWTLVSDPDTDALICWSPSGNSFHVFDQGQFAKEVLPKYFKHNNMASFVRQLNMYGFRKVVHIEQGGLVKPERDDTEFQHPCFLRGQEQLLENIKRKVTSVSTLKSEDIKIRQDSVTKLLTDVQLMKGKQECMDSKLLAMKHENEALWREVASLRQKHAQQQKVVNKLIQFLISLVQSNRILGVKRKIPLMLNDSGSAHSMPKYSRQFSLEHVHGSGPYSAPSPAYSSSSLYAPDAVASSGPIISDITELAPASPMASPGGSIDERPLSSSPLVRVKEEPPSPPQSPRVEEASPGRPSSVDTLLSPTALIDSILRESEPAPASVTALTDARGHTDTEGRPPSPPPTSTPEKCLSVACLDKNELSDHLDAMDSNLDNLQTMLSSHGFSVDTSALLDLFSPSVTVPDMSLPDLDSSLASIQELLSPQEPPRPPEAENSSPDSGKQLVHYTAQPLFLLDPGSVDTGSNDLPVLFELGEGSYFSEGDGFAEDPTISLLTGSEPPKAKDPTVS
Chain of ETV1 (P50549 whole entry): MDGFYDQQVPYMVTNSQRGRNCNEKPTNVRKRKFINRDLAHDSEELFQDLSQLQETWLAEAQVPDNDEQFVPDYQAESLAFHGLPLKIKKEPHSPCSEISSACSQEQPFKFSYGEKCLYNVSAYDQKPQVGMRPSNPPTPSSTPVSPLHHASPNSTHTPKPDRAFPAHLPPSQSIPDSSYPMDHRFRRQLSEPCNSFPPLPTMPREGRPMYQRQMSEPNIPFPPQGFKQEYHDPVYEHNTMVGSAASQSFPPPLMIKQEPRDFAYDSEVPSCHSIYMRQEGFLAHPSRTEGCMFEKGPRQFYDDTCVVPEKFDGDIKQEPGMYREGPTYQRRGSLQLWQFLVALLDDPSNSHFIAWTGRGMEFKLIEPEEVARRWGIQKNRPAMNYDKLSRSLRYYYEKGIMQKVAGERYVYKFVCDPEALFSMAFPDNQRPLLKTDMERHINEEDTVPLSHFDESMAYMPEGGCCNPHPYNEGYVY

Sequence	binding signal (FLI1)	binding signal (ELK1)	binding signal (GABPA)	binding signal (ERG)	binding signal (ELF1)	binding signal (EHF)	binding signal (SPIB)	binding signal (ELK3)	binding signal (FEV)	binding signal (ETV5)	binding signal (HSF1)	binding signal (SPIC)	binding signal (ELF4)	binding signal (ELK4)	binding signal (ELF3)	binding signal (CRX)	binding signal (ETV1)	binding signal (SPI1)
TGCTTA	1.04 fold enrichment (6-mer frequency, TF over GST control)	1.06 fold enrichment (6-mer frequency, TF over GST control)	1.21 fold enrichment (6-mer frequency, TF over GST control)	1.15 fold enrichment (6-mer frequency, TF over GST control)	1.13 fold enrichment (6-mer frequency, TF over GST control)	1.08 fold enrichment (6-mer frequency, TF over GST control)	1.06 fold enrichment (6-mer frequency, TF over GST control)	1 fold enrichment (6-mer frequency, TF over GST control)	1.03 fold enrichment (6-mer frequency, TF over GST control)	1.09 fold enrichment (6-mer frequency, TF over GST control)	1.33 fold enrichment (6-mer frequency, TF over GST control)	1.32 fold enrichment (6-mer frequency, TF over GST control)	1.11 fold enrichment (6-mer frequency, TF over GST control)	1.04 fold enrichment (6-mer frequency, TF over GST control)	1.09 fold enrichment (6-mer frequency, TF over GST control)	1.78 fold enrichment (6-mer frequency, TF over GST control)	1.11 fold enrichment (6-mer frequency, TF over GST control)	
TGGTTA	1.17 fold enrichment (6-mer frequency, TF over GST control)	1.08 fold enrichment (6-mer frequency, TF over GST control)	1.09 fold enrichment (6-mer frequency, TF over GST control)	1.13 fold enrichment (6-mer frequency, TF over GST control)	1.1 fold enrichment (6-mer frequency, TF over GST control)		1.12 fold enrichment (6-mer frequency, TF over GST control)	1.13 fold enrichment (6-mer frequency, TF over GST control)	1.05 fold enrichment (6-mer frequency, TF over GST control)	1.03 fold enrichment (6-mer frequency, TF over GST control)	1.03 fold enrichment (6-mer frequency, TF over GST control)	1.25 fold enrichment (6-mer frequency, TF over GST control)	1.02 fold enrichment (6-mer frequency, TF over GST control)	1.06 fold enrichment (6-mer frequency, TF over GST control)	1.16 fold enrichment (6-mer frequency, TF over GST control)	1.15 fold enrichment (6-mer frequency, TF over GST control)	1.01 fold enrichment (6-mer frequency, TF over GST control)	1.15 fold enrichment (6-mer frequency, TF over GST control)
